Laboratory results published in PubChem BioAssay AID493083 (Broad Institute, 2011).
Hit rate of the full screen: of about 2,400 compounds, about 95 (4%) were called active. About 3% were inconclusive and are not listed.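 The calls were made as follows: active = compounds lowering signal whose fitted AC50 is at most ten times the top tested dose; inconclusive = flat fit with moderate inhibition, or poor curve fit; inactive = the rest.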 Not all results are given here. Entries with a potency or affinity are not part of this list.

Assay: GFP reporter loss versus dox-driven RFP – NIH3T3 R4 cells, cherry-pick, set 3, dose response (AID 493083);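 also: 0% = neutral control wells and -100% = didemnin B positive control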
Details: NIH3T3 R4 HSF-1 GFP reporter, heat shock, 48 h; series mostly up to 19.5 µM; activity change, negative = inhibition: at the top concentration

Activity change, negative = inhibition, inactive:
COC(=O)C1(Cc2ccccc2)NC(c2ccccc2C)C2C(=O)N(c3ccc4c(c3)OCO4)C(=O)C21 (stereo not given) 1.42%
Cc1cccc(N(Cc2ccccc2)C(=O)CCl)c1 30.1%
CCN(C(=O)COC(=O)/C=C/c1ccccc1)C1CCCCC1 -5.04%
CC(C)(C)C(CN1CCCC1)OC(=O)c1ccccc1 (stereo not given) -1.59%
COc1ccc(OC)c(N=C2SCCCN2C(=O)c2ccc(N3C(=O)CCC3=O)cc2)c1 -7.4%
CCOc1ccc(CCNC(=O)c2nn(C)c3c2CS(=O)(=O)c2ccccc2-3)cc1 16.6%
Cc1cc(C)c2cc(CN(CCN(C)C)C(=O)Nc3ccccc3Cl)c(=O)[nH]c2c1 5.03%
Cc1ccc(C(=O)N2CCCC(Nc3ccc(F)cc3)C2)cc1C (stereo not given) 0.822%
Cc1ccc(-n2ncc3c(NCc4ccc5c(c4)OCO5)ncnc32)c(C)c1 26.2%
Nc1ccccc1SCC(=O)Nc1ccc2c(c1)OCCO2 -0.379%
CC(=O)c1ccc(NC(=O)c2cnn3ccccc23)cc1 5.6%
Cc1cc(/C([O-])=C(/C(=S)Nc2ccccc2)[n+]2ccccc2)c(C)n1-c1ccccc1 5.95%
NC(=O)COC(=O)c1cc(=O)[nH]c2ccccc12 -4.28%
COc1ccc(NC(=O)CN(C)CC(=O)Nc2ccc3c(c2)CCC3)cc1 -2.35%
CCO[C@@H]1OC(C(=O)NCc2ccccc2)=C[C@H](c2ccc3c(c2)OCO3)[C@H]1CCCO -7.04%
CC[n+]1c(/C=C/c2cc([N+](=O)[O-])ccc2O)ccc2ccccc21 14.5%
COc1ccc(N2CCN(S(=O)(=O)c3cc4c(cc3C)N(C(C)=O)CCO4)CC2)cc1 10.3%
COc1ccc(NC(=O)CCN2CCN(S(=O)(=O)c3ccc(OC)cc3)CC2)cc1 13.3%
Cc1cc(NC(=O)C2C3C(=O)N(Cc4ccc(Cl)cc4)C(C(=O)NC(C)(C)C)C34C=CC2(C)O4)no1 (stereo not given) -4.82%
COc1cc(OC)c(NC(=O)CN(C)S(=O)(=O)c2ccc3[nH]c(=O)oc3c2)cc1Cl -1.32%
O=C(CCl)Nc1ccccc1C(=O)c1ccccc1 1.46%
O=C(CCl)NC(Cc1ccccc1)c1ccccc1 (stereo not given) 4.64%
O=C1C2CCCN2c2ccc(S(=O)(=O)N3CCOCC3)cc2N1Cc1cccc(C(F)(F)F)c1 (stereo not given) 2.71%
O=C(CSc1nnc(CNC(=O)c2cccs2)o1)NCc1ccc(F)cc1 -4.17%
COCCNC(=O)CSC1=N/C(=C/c2ccc(Cl)c(Cl)c2)C(=O)N1c1ccccc1F 34.4%
CC(C)Sc1nc(SCC(=O)NCc2ccco2)c2c3c(sc2n1)COC(C)(C)C3 17.8%
CCOC(=O)N1CCN(C(=S)Nc2ccc(C)cc2C)CC1 -2.21%
CC1CCCN(S(=O)(=O)c2ccc(Br)s2)C1 (stereo not given) 1.88%
Cc1ccc(Cl)cc1NC(=O)C1COc2ccccc2O1 (stereo not given) -0.666%
CN(C)c1ccc(/C=N/NC(=O)C2COc3ccccc3O2)o1 (stereo not given) 7.29%
O=S(=O)(Cc1cc(Oc2ccccc2)nc(-c2ccccc2)n1)c1ccccc1 23.5%
O=C(O)C(=O)Nc1ccc(NC(=O)C(c2ccccc2)c2ccccc2)cc1 -4.7%
CCCS(=O)(=O)N1CCc2cc(OC)c(OC)cc2C1 -3.49%
Nc1ncnc2nc(N3CCN(C(=O)c4ccccc4)CC3)[nH]c12 -1.58%
O=C(CSC(=S)N1CCOCC1)Nc1nc(-c2ccccc2)c(-c2ccccc2)o1 -2.41%
Nc1nc(Cl)nc2c1ncn2C1CC(O)C(CO)O1 (stereo not given) 1.43%
CN1CCN(S(=O)(=O)c2cccc(C(=O)NCCC3=CCCCC3)c2)CC1 -0.832%
COc1ccc(N2CCN(c3ccc(NC(=O)NN)cc3)CC2)cc1 9.66%
Cc1cc(NC(=O)c2ccc3nc(C)sc3c2)no1 -6.84%
COc1ccccc1N1CCN(C(=S)Nc2ccc(F)cc2)CC1 -0.471%
O=c1[nH]cc(S(=O)(=O)c2ccccc2)[nH]1 -5.55%
CC1CCN(CC(=O)NC2CCCCC2)CC1 -2.37%
CCS(=O)(=O)N1CCN(C(=O)c2ccccc2)CC1 0.578%
Cc1ccc2c(c1)c(C)c(C)n2CC(O)Cn1nnc2ccccc21 (stereo not given) 0.602%
O=S1(=O)N[C@H](c2ccccc2)C[C@H](c2ccc(C(F)(F)F)cc2)O1 1.91%
CC(C)[C@H](NC(=O)Cc1ccccc1)C(=O)OCc1cc(=O)n2c(n1)sc1ccccc12 0.187%
Cc1ccc(CN2CCN(Cc3cccc(OCCO)c3)CC2CCO)o1 (stereo not given) -1.47%
Cc1ccc(-c2nn(-c3ccccc3)cc2CN(C)C(=O)CCC(=O)O)cc1C 4.16%
Fc1ccc(-n2cc(CNCCc3ccccn3)c(-c3ccccc3Cl)n2)cc1 6.94%
CN=c1scc(-c2cccs2)n1/N=C/c1ccccc1O 21.7%
CN=c1scc(-c2ccccc2F)n1/N=C/c1ccc[nH]1 30.7%
CN(C)S(=O)(=O)c1ccc(-c2csnn2)s1 0.103%
CCn1c(C(C#N)/C(=N\S(=O)(=O)c2cccs2)c2ccccc2)nc2ccccc21 (stereo not given) -6.65%
Cc1ccc(S(=O)(=O)N2CCC(C(=O)N[C@@H](Cc3ccccc3)C(=O)O)CC2)cc1 0.492%
CCN1C(=O)c2ccccc2S(=O)c2ccc(C(=O)NCc3ccc(OC)cc3)cc21 (stereo not given) -1.83%
Cc1ccc(C(=O)Nc2cc3ccccc3oc2=O)cc1 -1.68%
Cc1nc2ccc(NC(=O)N3CCSCC3)cc2s1 -4.41%
COC(=O)c1cc(S(=O)(=O)NCc2ccc(F)cc2)cn1C -1.23%
COc1ccc(CNC(=O)CCCNC(=O)c2ccc(Cl)cc2)cc1OC -2.5%
C=CCOc1ccccc1CN(C(=O)CCl)c1ccc2c(c1)OCO2 6.58%
